Assay outcomes from PubChem BioAssay.
Sampled rows, rich in hits. Any-hit rate of the full collection: about 3%.
ABHD5-PLIN5 inh: blocks binding of human ABHD5 to perilipin-5; Q00G26+Q8WTS1; Split G. princeps luciferase complementation, luminescence, 4 h; inhibition, % at 4 µM; 360,000 tested, 0.78% active; AID 602281;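 active means inhibition above the mean inhibition across every tested compound plus 3 SD, cut at about 22% in these data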;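 further: 0% = DMSO only wells and the 100% control is not disclosed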
Target sequence (Q00G26 whole entry, looked up): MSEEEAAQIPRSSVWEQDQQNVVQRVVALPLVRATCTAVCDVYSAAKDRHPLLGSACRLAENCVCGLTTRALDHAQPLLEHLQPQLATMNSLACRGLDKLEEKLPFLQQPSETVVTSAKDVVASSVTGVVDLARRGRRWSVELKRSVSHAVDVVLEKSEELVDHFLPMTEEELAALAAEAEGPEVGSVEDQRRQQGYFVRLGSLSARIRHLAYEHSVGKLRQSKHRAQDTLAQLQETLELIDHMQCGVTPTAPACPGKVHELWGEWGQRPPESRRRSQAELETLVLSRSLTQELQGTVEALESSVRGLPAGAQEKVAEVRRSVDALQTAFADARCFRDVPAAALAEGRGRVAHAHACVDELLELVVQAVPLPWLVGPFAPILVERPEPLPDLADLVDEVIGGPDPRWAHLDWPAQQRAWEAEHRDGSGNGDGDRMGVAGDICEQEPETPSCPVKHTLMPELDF
Target sequence (Q8WTS1 whole entry, looked up): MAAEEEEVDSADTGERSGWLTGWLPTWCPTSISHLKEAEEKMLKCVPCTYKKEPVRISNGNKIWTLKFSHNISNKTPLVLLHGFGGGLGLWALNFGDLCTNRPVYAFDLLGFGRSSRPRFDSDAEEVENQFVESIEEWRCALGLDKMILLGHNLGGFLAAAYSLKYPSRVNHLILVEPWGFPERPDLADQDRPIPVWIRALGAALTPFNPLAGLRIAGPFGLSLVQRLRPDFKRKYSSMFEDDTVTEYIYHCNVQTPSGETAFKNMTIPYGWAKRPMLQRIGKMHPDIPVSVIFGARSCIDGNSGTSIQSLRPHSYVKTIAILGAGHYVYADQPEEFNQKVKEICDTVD
EWS-Fli inh: EWS/Fli transcriptional activity inhibition; A673 NR0B1-luciferase reporter, viability-normalised; inhibition, % at 12.6 µM; 350,000 tested, 0.67% active;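 active means mean inhibition of at least 50% after viability correction, with every replicate also passing that limit; inconclusive means mean reaches 50% but only one of two replicates passes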;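 further: firefly luciferase signal divided by Alamar Blue viability fluorescence both relative to DMSO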
TRPM1 prom inh: MITF TRPM1 promoter inhibition in SK-MEL-5 cells. SK-MEL-5 TRPM1 promoter luciferase, 24 h. inhibition, % at 12.5 µM. 330,000 tested, 0.83% active;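 active means mean inhibition across replicates of 60% or more, whatever share of single replicates reaches that level; inconclusive means some that reach 60%, reason not given; inactive means mean inhibition across replicates below 60%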
Shn3 3UTR inh: reduces Shn3 3'UTR luciferase signal in osteoblasts. 360,000 tested, 0.52% active. inhibition, % at 12.5 µM. Clone20 osteoblast Shn3 3'UTR firefly luciferase, 24 h;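 active means mean inhibition of at least 75% with every replicate also reaching 75%; inconclusive means mean inhibition at least 75% but some replicate below; inactive means mean inhibition below 75%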;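 further: 0% = median of neutral control wells and 100% = pilot-screen positive control compound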
PAX8 reporter: PAX8 transcriptional activity inhibition; RMG-I TPO-luciferase reporter, SteadyGlo, 24 h; inhibition, % at 12.6 µM; 360,000 tested, 1.2% active; AID 652154;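 active means mean replicate inhibition at least 60% with every replicate also reaching 60%; inconclusive means only one of the two criteria is met; inactive means mean below 60% and not all replicates reaching 60%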;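 further: luciferase light reporting Pax8 driven TPO promoter activity; plate controls were median of neutral control wells for no effect and mitoxantrone controls for full effect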
Peg3 promoter: inhibitors of Peg3 promoter | inhibition, % at 20 µM | HeLa PEG-Prom luciferase reporter, luminescence, overnight | 360,000 tested, 1.7% active;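 active means inhibition of at least 50% at 20 µM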
Active calls of the source: *; ? = inconclusive; . = no result shown.

SMILES | ABHD5-PLIN5 inh | EWS-Fli inh | TRPM1 prom inh | Shn3 3UTR inh | PAX8 reporter | Peg3 promoter
O=C(C1CCCCC1)N1CC2(C1)[C@@H](c1ccccc1)[C@H](CO)N2Cc1nccs1 | . | -3 | . | . | . | .
C[C@H](CO)N1C[C@H](C)[C@@H](CN(C)C(=O)CN(C)C)Oc2ncc(C#CCC3CCCC3)cc2C1=O | . | 12 | . | . | -8 | .
COc1ccc(-c2oc(NC(=O)CSc3ncn[nH]3)c(C#N)c2-c2ccc(OC)cc2)cc1 | -10 | 14 | 4 | -29 | . | 30
Cc1c(P(=S)(c2ccccc2)c2ccccc2)[n+]2ccccc2n1C/C=C/c1ccccc1 | 19 | 21 | . | -20 | 101* | 83*
CCCc1nnc(NC(=O)CS(=O)(=O)c2ccc(C)cc2)s1 | 14 | 8 | -3 | 11 | 15 | 15
CC(C)(C)c1ccc(-n2nc(C#N)c(Cl)cc2=O)cc1 | 32* | 58* | 98* | 98* | 112* | 104*
CC(=O)Nc1ccc(Cl)c(C(N)=O)c1 | -1 | . | 7 | -21 | . | -4
COc1ccc(NC(=O)N(C)C[C@H]2OCCCC[C@@H](C)Oc3ccc(N(C)C)cc3C(=O)N([C@@H](C)CO)C[C@H]2C)cc1 | . | -3 | . | . | 12 | .
O=C(C1CCOCC1)N1CC(=O)N2[C@H](CO)[C@H](c3ccc(/C=C/c4ccccc4)cc3)[C@@H]2C1 | . | 2 | . | . | -6 | .
Cc1cc(C(=O)Nc2cccc3c2O[C@H](CN(C)S(C)(=O)=O)[C@@H](C)CN([C@@H](C)CO)C3=O)n(C)n1 | . | 5 | . | . | . | .
Cn1c(COc2ccccc2O)[n+](C)c2ccccc21 | -6 | -5 | 10 | -13 | 4 | -3
C[C@H](CO)N1C[C@H](C)[C@H](CN(C)C(=O)Nc2ccc(C(F)(F)F)cc2)OCCCC[C@H](C)Oc2ccc(NC(=O)Cc3ccccc3)cc2C1=O | . | -13 | . | . | -3 | .
Cc1cc2ccccn2c1C(=O)c1ccc([N+](=O)[O-])o1 | -3 | 21 | 36 | 62 | 73* | 99*
CCCCCCC[C@@H](C/C=C/CCC(=O)N(C)C/C(=C/Cl)C/C(=C\C(=O)N1CC(OC)=CC1=O)OC)OC | -1 | -4 | 75* | 82 | 50 | 41
O=C(C[C@@H]1CC[C@@H]2[C@H](COC[C@@H](O)CN2C(=O)Nc2ccc(Cl)c(Cl)c2)O1)NCc1ccc(Cl)c(Cl)c1 | . | 8 | . | . | 74* | .
C[C@@H]1CN([C@H](C)CO)C(=O)c2cc(NC(=O)CCCCCC(=O)Nc3ccccc3N)ccc2O[C@@H]1CN(C)Cc1ccc(Oc2ccccc2)cc1 | . | . | . | . | 71* | .
c1coc(-c2nc(-c3ccco3)c(-c3ccco3)nc2-c2ccco2)c1 | 64* | . | 7 | -12 | . | 23
Clc1ccc(-n2nnnc2Sc2ncnc3sccc23)cc1 | 16 | . | 66* | 56 | . | 108*
COc1ccc(CNC(=O)C[C@H]2C=C[C@H](NS(=O)(=O)c3cccc(OC)c3)[C@@H](CO)O2)cc1 | . | 3 | . | . | . | .
CCCCCCc1cc2cc(C(=O)Nc3ccccc3)c(=O)oc2cc1O | -2 | . | 72* | -12 | . | 24
O=S(=O)(c1ccc(Cl)c(Cl)c1)c1snnc1-c1ccccc1 | 19 | . | 88* | ? | . | 73*
COc1ccc(NC(=O)c2ccc(S(=O)(=O)N(C)c3ccccc3)cc2)cc1S(=O)(=O)N1CCOCC1 | -1 | -2 | . | 71 | 38 | 27
Nc1ncccc1OCc1cccc(C(F)(F)F)c1 | 1 | -6 | 2 | -7 | -4 | -26
COc1ccc(Nc2ncnc3scc(-c4ccc(OC)cc4)c23)cc1 | 3 | 65* | 21 | 16 | 35 | 30
O=[N+]([O-])c1ccc(N/N=C/c2sc(N3CCOCC3)nc2-c2ccccc2)c(S(=O)(=O)Nc2ccc(Cl)cc2)c1 | -1 | 38 | 72* | 91* | 102* | 54*
SMILES | ABHD5-PLIN5 inh | EWS-Fli inh | TRPM1 prom inh | Shn3 3UTR inh | PAX8 reporter | Peg3 promoter
Cc1ccc(-c2ccc3c(c2)O[C@H](CN(C)Cc2ccncc2)[C@@H](C)CN([C@H](C)CO)S3(=O)=O)cc1 | . | 72* | . | . | . | .
O=C(C[C@H]1CC[C@@H]2[C@H](COC[C@@H](O)CN2C(=O)c2cccnc2)O1)NCc1ccc(-c2ccccc2)cc1 | . | 0 | . | . | -14 | .
CCOC(=O)c1c(NC(=O)CN2C(=O)NC3(CCCCC3C)C2=O)sc(C)c1C (stereo not drawn) | -5 | . | 2 | 17 | 16 | 15
Cc1cccc(NC(=O)Nc2ccc(C#N)cc2)n1 | 6 | -67 | 18 | -5 | -54 | 62*
CC(C)(C)C(=O)Nc1ccc(NC(=O)C(C)(C)C)cc1 | -2 | -14 | -6 | -26 | -20 | -40
C[C@@H](NC(=O)C[C@@H]1CC[C@H]2[C@H](COc3ccc(NS(=O)(=O)c4ccc(Cl)cc4)cc3C(=O)N2C)O1)c1ccccc1 | . | 2 | . | . | 30 | .
Cc1ccc(NC(=O)c2oc3ccccc3c2COC(C)C)cc1S(=O)(=O)N1CCOCC1 | -11 | 0 | 5 | 88* | 19 | 42
CCc1ccccc1NC(=O)CN(C)C(=O)Cn1ncc(Cl)c(Cl)c1=O | -1 | 63* | 89* | 64 | 68* | 107*
COC1(OC)N=C(N)C2(C#N)C(c3ccc(F)cc3)C12C#N (stereo not drawn) | -6 | . | -13 | 1 | . | 3
CCOc1cc(CNc2ccc3c(c2)OCCO3)cc(Br)c1OC | 2 | . | 62* | 51 | . | 46
C[C@@H]1CN([C@H](C)CO)C(=O)c2cc(NC(=O)Nc3ccc(C(F)(F)F)cc3)ccc2O[C@@H]1CN(C)C(=O)Nc1ccc(C(F)(F)F)cc1 | . | -7 | . | . | 13 | .
CCN(CC)CCN1C(=O)c2cccc3cc(N)cc(c23)C1=O | 6 | 19 | 8 | -28 | -13 | 51*
O=C(NCc1ccccc1)C1Cc2c(-c3ccc4c(c3)OCO4)ccnc2O1 (stereo not drawn) | 9 | 60* | . | 2 | 68* | -32
CO[C@H]1CN(C)C(=O)c2ccc(NS(C)(=O)=O)cc2OC[C@H](C)N(C(=O)C2CCCC2)C[C@H]1C | . | -7 | . | . | -8 | .
CC(C)NC(=O)N(C)C[C@H]1Oc2ccc(NC(=O)c3ccncc3)cc2CC(=O)N([C@@H](C)CO)C[C@H]1C | . | 4 | . | . | -3 | .
C[C@@H]1CCCCO[C@H](CN(C)C(=O)Nc2ccc(C(F)(F)F)cc2)[C@@H](C)CN([C@@H](C)CO)C(=O)c2cc(NC(=O)Nc3ccc(C(F)(F)F)cc3)ccc2O1 | . | -4 | . | . | 89* | .
COc1ccc2c3c([nH]c2c1)[C@@H](CO)N(C(=O)C1CCC1)CC31CCN(Cc2cccc(F)c2)CC1 | . | 39 | . | . | 23 | .
C[C@@H]1COC(=O)[C@H](Cc2ccc(F)cc2)C/C=C\C[C@@H](CC(=O)N[C@H](CO)Cc2ccccc2)C(=O)N1 | -3 | -3 | -1 | -5 | -4 | -8
C[C@H]1CCCCO[C@H](CN(C)C(=O)NC2CCCCC2)[C@@H](C)CN([C@@H](C)CO)C(=O)c2cc(NS(C)(=O)=O)ccc2O1 | . | 18 | . | . | -16 | .
CO[C@@H]1CN(C)C(=O)c2cc(NC(=O)Nc3c(C)noc3C)ccc2OC[C@@H](C)N(CCC(F)(F)F)C[C@H]1C | . | -3 | . | . | . | .
COC(=O)C1=C(C(=O)OC)[C@@H]2N(Cc3ccccc3)c3ccccc3[C@@]23C[C@@H](C(=O)OC)N(C(=O)NC(C)(C)C)C3=N1 | 7 | 0 | -5 | -3 | 12 | 15
Cc1ccc(NC(=O)c2ccc([N+](=O)[O-])s2)cc1S(=O)(=O)N1CCOCC1 | 0 | 38 | 92* | 5 | 101* | 11
